The source made the active and inactive calls. How the source made its calls: active means hit-call score of the fitted dose curve at least 0.9, where 1 is the maximum; inactive means score below 0.9.
experiment: CCTE_Shafer_MEA_acute_per_network_burst_electrodes_number_mean: CCTE's Neural Acute Assay for Mean Number of Electrodes in a Network Burst, Shafer Lab (AID 2284021);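 further: curves fitted for decreases only so hits reduce electrodes per burst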
Procedure: CCTE_Shafer_MEA_acute assay is conducted using Axion Biosystems 48 well microelectrode array (MEA) plates and Maestro recording system. Each well of the MEA plate contains a grid of 16 microelectrodes embedded in the culture surface. Electrically active cells, such as neurons, can be cultured over the electrodes, and electrical activity in these cells can be recorded extracellularly. The spontaneous firing of neurons is captured from each electrode on a microsecond timescale providing both temporally and spatially precise data. […] The CCTE_Shafer_MEA_acute assay uses primary cultures of rat cortical neurons. As these cultures mature over time, neural networks develop functional activity and form cohesive networks in which electrical activity can be highly coordinated. Baseline 40-minute recordings are made on days post-plating 13 or 15, followed by a secondary 40-minute recording after chemical exposure.CCTE_Shafer_MEA_acute_per_network_burst_electrodes_number_mean is a component of the CCTE_Shafer_MEA_acute assay. It measures the average number of electrodes with activity during a network burst (a temporally-clustered group of action potential firing across multiple electrodes) in a recording in a microelectrode array (MEA) using Axion Biosystems Maestro 768 channel amplifier with the AxIS adaptive spike detector. The recordings before and after chemical treatment are used to calculate a percent change in the mean number of electrodes participating in network bursts in each well.Data from the assay component CCTE_Shafer_MEA_acute_per_network_burst_electrodes_number_mean was analyzed into 1 assay endpoint. This assay endpoint, CCTE_Shafer_MEA_acute_per_network_burst_electrodes_number_mean, was analyzed in the negative analysis fitting direction relative to DMSO as the negative control and baseline of activity. Using a type of functional reporter, gain or loss-of-signal activity can be used to understand electrical activity.
Spontaneous activity in the cortical cultures was recorded using an Axion Biosystems Maestro 768 channel amplifier and Axion Integrated Studios (AxIS) v1.8 (or later) software. The amplifier recorded from all channels simultaneously (gain = 1200 x; sampling rate = 12.5 kHz/channel): raw signals were filtered with a Butterworth band-pass filter (300-5000 Hz), which filters out slower local field potentials leaving only fast potentials, i.e., "spikes", arising from extracellular currents associated with action potentials (Pine 2006; Wheeler and Nam 2011). On-line spike detection of filtered signals was conducted with the AxIS adaptive spike detector, using a threshold of 8x the root mean squared (rms) noise on each channel. Any electrodes with rms noise levels greater than 5 uV were grounded (e.g., no data were recorded). Once grounded, an electrode was grounded for the duration of the experiment. All recordings were conducted at 37 C. Wells were deemed usable if on the day of the exposure >/= 10 electrodes were active (defined as >/= 5 spikes/min). On DIV 13 or 15, a minimum of three wells from one cortical culture preparation were treated with each compound (0.03-40 uM). Prior to recording baseline activity, each mwMEA plate was placed in the Maestro at 37 C and allowed to sit for 20 min while firing rates stabilized. Baseline activity (40 min) was recorded before the addition of each compound. An additional 40 min of spontaneous activity was recorded in the presence of each compound. Changes in network parameters relative to baseline were assessed following compound treatment.

Compound	outcome	AC50
c1cc[n+]2c(c1)-c1cccc[n+]1CC2	inactive	
Cc1ccc(OP(=O)(Oc2ccc(C)cc2)Oc2ccc(C)cc2)cc1 (tested in a mixture with another compound)		7680 nM (active)
Oc1ccc(C2(c3ccc(O)cc3)c3ccccc3-c3ccccc32)cc1	inactive	
[Cd+2].[Cl-].[Cl-]	inactive	
CCCC[N+](CCCC)(CCCC)CCCC	inactive	
COc1ccc(CO)cc1	inactive	
CC1(C)[C@H](C=C(Cl)Cl)[C@@H]1C(=O)O[C@@H](C#N)c1cccc(Oc2ccccc2)c1		1230 nM (active)
O=C(O)CNCP(=O)(O)O	inactive	
O=[N+]([O-])O	inactive	
CC1(C)[C@@H](C=C(Cl)Cl)[C@@H]1C(=O)O[C@@H](C#N)c1ccc(F)c(Oc2ccccc2)c1		1680 nM (active)
C#CCN(C)[C@H](C)Cc1ccccc1	inactive	
CP(=O)(O)CCC(N)C(=O)O (stereo not given)	inactive	
CC1(C)[C@H](C(=O)O[C@H](C#N)c2cccc(Oc3ccccc3)c2)[C@@H]1C=C(Br)Br	inactive	
CP(=O)(O)CC[C@H](N)C(=O)O	inactive	
O=c1c2ccccc2c(=O)c2c1cc(Cl)c1[nH]c3c([nH]c12)c(Cl)cc1c(=O)c2ccccc2c(=O)c13	inactive	

From PubChem BioAssay (EPA / NIEHS)
